The text below walks through data of PubChem BioAssay AID2810 (NMMLSC, 2010).

Hit rate of the full screen: of about 1,200 compounds, about 65 (5%) were called active.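 Rule for the calls: active = at either tested dose, response and 90th-percentile vesicle-stain brightness of CD8 cells under set limits and under 9% cells vesicle-bound; inactive = the rest.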 The sample as a whole holds a higher share of actives than the screen did.

The assay can be described thus: modulators of CD8 T cell-vesicle binding, confirmation, cherry-picked primary hits, two concentrations (AID 2810).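 For all read-outs here: lower values mean blocking of vesicle binding.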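 For percent response (vesicle binding): ratio of mean FL2 vesicle stain of CD8+ cells to that row's control.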 The settings on record: 2C CD8+ T cell-vesicle binding, flow cytometry; for double positive events: CD8+/vesicle+ events.
[1] abbreviates: at 15.4 µM, stronger effect = lower value.

Consider `COc1ccc([N+](=O)[O-])cc1N(CC(=O)O)S(C)(=O)=O`, for which the double positive events is, setting by setting: (at 7.7 µM) 9.6%; under setting [1], 19.3%. The percent response (vesicle binding) by setting is: under setting [1], 127% (inactive); (response, at 7.7 µM) 281%.

As for `COc1ccc([C@H]2CC(=O)C=C(c3c(C)cc(C)cc3C)C2)cc1`, the double positive events reads like this: (at 7.7 µM) 12.5%; under setting [1], 5.7%. Also, the percent response (vesicle binding) under setting [1] is 49.9% (active) and the percent response (vesicle binding) (response, at 7.7 µM) is 132%.

As for `COC(=O)CN1C(=S)N(C)C(=O)C1CC(=O)Nc1ccccc1` (stereo not drawn), the double positive events by setting is: (at 7.7 µM) 18.9%; under setting [1], 12.8%. In addition, the percent response (vesicle binding) was 120% (inactive) under setting [1] and 896% (response, at 7.7 µM).

`Cc1cccc(C)c1OCc1nnc(NC(=O)CSc2ccc(Cl)cc2)s1`: the double positive events runs as follows: (at 7.7 µM) 31.8%; under setting [1], 24.4%. Moreover, the percent response (vesicle binding) is, setting by setting: under setting [1], 211% (inactive); (response, at 7.7 µM) 221%.

`CC(=O)Nc1ccc(S(=O)(=O)NC2CCSc3ccccc32)cc1` (stereo not drawn) yielded a double positive events (at 7.7 µM) of 13.6% and a double positive events under setting [1] of 10.4%. Also, the percent response (vesicle binding) is 146% (inactive) under setting [1] and 238% (response, at 7.7 µM).

`O=C(Nc1ccccc1C(=O)NCc1cccnc1)c1ccccc1Cl` gave a double positive events (at 7.7 µM) of 25.8% and a double positive events under setting [1] of 14.2%. Besides, the percent response (vesicle binding) is 202% (inactive) under setting [1] and 364% (response, at 7.7 µM).

For `C[N+]1(C)CC2([N+](=O)[O-])CC=C(Oc3ccccc3)C([N+](=O)[O-])(C2)C1` (stereo not drawn), the double positive events reads like this: (at 7.7 µM) 28.9%; under setting [1], 3.4%. In addition, the percent response (vesicle binding) is, setting by setting: under setting [1], 49.5% (active); (response, at 7.7 µM) 485%.

In turn, `COc1ccc([C@H]2CC(=O)C=C(c3ccc(OC)nc3)C2)cc1` returned a double positive events (at 7.7 µM) of 14.2% and a double positive events under setting [1] of 9.6%. The percent response (vesicle binding) is, setting by setting: under setting [1], 212% (inactive); (response, at 7.7 µM) 129%.

For the compound `COc1ccc(/C(O)=C2/C(=O)C(=O)N(Cc3cccnc3)C2c2ccco2)cc1OC` (stereo not drawn), the double positive events was 23.3% (at 7.7 µM) and 0.8% under setting [1]. Besides, the percent response (vesicle binding) by setting is: under setting [1], 27% (active); (response, at 7.7 µM) 360%.

As for `CCCCN(C(=O)COC(=O)c1ccc(C=O)cc1)c1c(N)n(CCC)c(=O)[nH]c1=O`, the double positive events (at 7.7 µM) turned out to be 9.2% and the double positive events under setting [1] worked out at 13.1%. For the same compound, the percent response (vesicle binding) is, setting by setting: under setting [1], 406% (inactive); (response, at 7.7 µM) 335%.

Regarding `COc1cc2c(-c3cc(F)cc(F)c3)c(-c3ccsc3)oc(=O)c2cc1OC`, the double positive events is, setting by setting: (at 7.7 µM) 37.8%; under setting [1], 28.1%. Also, the percent response (vesicle binding) under setting [1] was 275% (inactive) and the percent response (vesicle binding) (response, at 7.7 µM) turned out to be 271%.

With `COc1ccc2nc(SCC(=O)Nc3ccc4c(c3)OCCO4)[nH]c2c1`, the double positive events reads like this: (at 7.7 µM) 10.5%; under setting [1], 19.8%. Also, the percent response (vesicle binding) was 168% (inactive) under setting [1] and 164% (response, at 7.7 µM).

For the compound `CCOc1ccc(CCNC(=O)CCS(=O)(=O)c2ccc(C)cc2)cc1OCC`, the double positive events by setting is: (at 7.7 µM) 12.8%; under setting [1], 11.7%. Moreover, the percent response (vesicle binding) under setting [1] was 215% (inactive) and the percent response (vesicle binding) (response, at 7.7 µM) amounted to 177%.

Regarding `CCN1CCN(c2ccc(S(=O)(=O)N3CCCCC3)cc2NC(=O)c2cccc(C)c2[N+](=O)[O-])CC1`, the double positive events turned out to be 31.1% (at 7.7 µM) and 37.1% under setting [1]. The percent response (vesicle binding) is 238% (inactive) under setting [1] and 406% (response, at 7.7 µM).

Take `O=C(NCC1CCCCC1)c1cccc(S(=O)(=O)N2CCCC2)c1`: the double positive events by setting is: (at 7.7 µM) 8.6%; under setting [1], 8.5%. For the same compound, the percent response (vesicle binding) was 104% (inactive) under setting [1] and 305% (response, at 7.7 µM).

As for `CCn1c(=O)cc(SCC(=O)N2CCN(c3ccccc3F)CC2)c2ccccc21`, the double positive events by setting is: (at 7.7 µM) 17%; under setting [1], 19.6%. The percent response (vesicle binding) runs as follows: under setting [1], 78.7% (inactive); (response, at 7.7 µM) 247%.

As for `CCn1nc(C(=O)NCCc2ccc3c(c2)OCCO3)c2ccccc2c1=O`, the double positive events by setting is: (at 7.7 µM) 9.8%; under setting [1], 15.2%. The percent response (vesicle binding) was 173% (inactive) under setting [1] and 148% (response, at 7.7 µM).

`CCOC(=O)c1c(NC(=O)CN2C(=O)NC3(CCC(C)CC3)C2=O)sc(C)c1-c1ccc(C)cc1` (stereo not drawn): the double positive events (at 7.7 µM) was found to be 33.5% and the double positive events under setting [1] was 23.6%. Further, the percent response (vesicle binding) was 559% (inactive) under setting [1] and 363% (response, at 7.7 µM).

With `Nc1nc(SCCO)[nH]c(=O)c1NC(=O)c1ccc(Br)o1`, the double positive events runs as follows: (at 7.7 µM) 11.9%; under setting [1], 25.8%. Also, the percent response (vesicle binding) reads like this: under setting [1], 393% (inactive); (response, at 7.7 µM) 383%.

With `O=C(NCC(=O)N1CCN(C(=O)c2ccccc2)CC1)c1ccccc1`, the double positive events was 13.6% (at 7.7 µM) and 10.6% under setting [1]. Besides, the percent response (vesicle binding) under setting [1] is 148% (inactive) and the percent response (vesicle binding) (response, at 7.7 µM) was 158%.

For `O=c1[nH]c(CN(CCc2ccccc2)S(=O)(=O)c2ccc(Cl)cc2)nc2ccccc12`, the double positive events by setting is: (at 7.7 µM) 9.5%; under setting [1], 16.7%. Further, the percent response (vesicle binding) by setting is: under setting [1], 208% (inactive); (response, at 7.7 µM) 239%.

As to `O=C(Nc1ccccc1C(=O)OCC(=O)c1c[nH]c2ccccc12)c1ccco1`, the double positive events by setting is: (at 7.7 µM) 19.2%; under setting [1], 23.2%. The percent response (vesicle binding) under setting [1] is 289% (inactive) and the percent response (vesicle binding) (response, at 7.7 µM) turned out to be 174%.

For `CCCc1nnc(NC(=O)CCC(=O)N2CCC(Cc3ccccc3)CC2)s1`, the double positive events is 11.7% (at 7.7 µM) and 25.7% under setting [1]. Further, the percent response (vesicle binding) under setting [1] is 200% (inactive) and the percent response (vesicle binding) (response, at 7.7 µM) stood at 291%.

Turning to `O=C(Cn1cc(C(F)(F)F)cc(Cl)c1=O)NCCc1ccc(Cl)cc1Cl`, the double positive events was determined as 11.1% (at 7.7 µM) and 1.7% under setting [1]. The percent response (vesicle binding) by setting is: under setting [1], 16.3% (active); (response, at 7.7 µM) 149%.

Regarding `CCC1(C)NC(=O)N(CC(=O)N2N=C(c3ccccc3)CC2c2ccc(OC)cc2)C1=O` (stereo not drawn), the double positive events is 9.6% (at 7.7 µM) and 30.9% under setting [1]. For the same compound, the percent response (vesicle binding) under setting [1] is 413% (inactive) and the percent response (vesicle binding) (response, at 7.7 µM) stood at 134%.

Take `NC(=O)C1CCN(c2nc(-c3cc4ccccc4o3)cs2)CC1`: the double positive events turned out to be 28.4% (at 7.7 µM) and 8% under setting [1]. In addition, the percent response (vesicle binding) is, setting by setting: under setting [1], 128% (inactive); (response, at 7.7 µM) 459%.

Turning to `Cc1sc2ncnc(NCC(C)(C)N3CCOCC3)c2c1C`, the double positive events is, setting by setting: (at 7.7 µM) 6.4%; under setting [1], 1.9%. Further, the percent response (vesicle binding) runs as follows: under setting [1], 49.2% (active); (response, at 7.7 µM) 251%.

Take `CCc1ccc(OCc2cnc(Cl)s2)cc1`: the double positive events is, setting by setting: (at 7.7 µM) 11.6%; under setting [1], 16.5%. Further, the percent response (vesicle binding) by setting is: under setting [1], 277% (inactive); (response, at 7.7 µM) 421%.

Regarding `COCC(C)NC(=O)CSc1nc2cc(S(=O)(=O)N3CCCCC3)ccc2o1` (stereo not drawn), the double positive events worked out at 13.5% (at 7.7 µM) and 13.6% under setting [1]. The percent response (vesicle binding) was 131% (inactive) under setting [1] and 364% (response, at 7.7 µM).

Take `COC(=O)[C@]1(C)N[C@H](CN(C)S(=O)(=O)c2ccc(OC(F)(F)F)cc2)[C@@H]2C(=O)N(C)C(=O)[C@@H]21`: the double positive events is, setting by setting: (at 7.7 µM) 9.2%; under setting [1], 26.1%. Moreover, the percent response (vesicle binding) is 907% (inactive) under setting [1] and 443% (response, at 7.7 µM).

For `CCOc1ccc(-c2nc(N)ncc2-c2ccccc2)c(O)c1`, the double positive events was 4.3% (at 7.7 µM) and 34.2% under setting [1]. Also, the percent response (vesicle binding) is, setting by setting: under setting [1], 276% (active); (response, at 7.7 µM) 51.6%.

Turning to `COc1ccc([N+](=O)[O-])cc1NC(=O)c1ccc(N(Cc2ccccc2C)S(C)(=O)=O)cc1`, the double positive events is, setting by setting: (at 7.7 µM) 8.4%; under setting [1], 2.9%. Further, the percent response (vesicle binding) by setting is: under setting [1], 47.7% (active); (response, at 7.7 µM) 131%.

As to `CCCCn1c(N)c(N(CCOC)C(=O)c2c(CC)noc2C)c(=O)[nH]c1=O`, the double positive events by setting is: (at 7.7 µM) 8.2%; under setting [1], 14.5%. Further, the percent response (vesicle binding) is 132% (inactive) under setting [1] and 298% (response, at 7.7 µM).

Regarding `CCOc1ccccc1NC(=O)c1ccc(CN2CCc3ccccc3C2)cc1`, the double positive events runs as follows: (at 7.7 µM) 11.5%; under setting [1], 30%. Besides, the percent response (vesicle binding) by setting is: under setting [1], 739% (inactive); (response, at 7.7 µM) 110%.

For `O=C(c1ccc(N2C(=O)C3CC=C(Cl)CC3C2=O)cc1)N1CCCCC1` (stereo not drawn), the double positive events is 19.3% (at 7.7 µM) and 5.2% under setting [1]. Besides, the percent response (vesicle binding) reads like this: under setting [1], 56.9% (active); (response, at 7.7 µM) 195%.

Turning to `COc1ccc(S(=O)(=O)N(C)C[C@H]2Oc3ccc(NC(=O)C4CC4)cc3C(=O)N([C@H](C)CO)C[C@@H]2C)cc1`, the double positive events came to 5.6% (at 7.7 µM) and 16.6% under setting [1]. The percent response (vesicle binding) is, setting by setting: under setting [1], 189% (inactive); (response, at 7.7 µM) 102%.

In the case of `Cc1ccc(C(=O)Nc2cccc(-c3cn4ccccc4n3)c2)cc1`, the double positive events runs as follows: (at 7.7 µM) 7.7%; under setting [1], 10.4%. Also, the percent response (vesicle binding) is, setting by setting: under setting [1], 300% (inactive); (response, at 7.7 µM) 439%.

Consider `NC(=S)N/N=C/c1ccccc1OCCSc1ccc(Cl)cc1`, for which the double positive events is, setting by setting: (at 7.7 µM) 7%; under setting [1], 28%. Further, the percent response (vesicle binding) is 262% (inactive) under setting [1] and 76.6% (response, at 7.7 µM).

As for `COc1ccc(NC(=O)Nc2ccc(O)c3ccccc23)cc1`, the double positive events is, setting by setting: (at 7.7 µM) 5.3%; under setting [1], 10%. Besides, the percent response (vesicle binding) is 103% (active) under setting [1] and 35.3% (response, at 7.7 µM).

Consider `c1ccc2c(c1)COC(CN1CCCCC1)OC2`, for which the double positive events is 12.3% (at 7.7 µM) and 10.2% under setting [1]. The percent response (vesicle binding) reads like this: under setting [1], 418% (inactive); (response, at 7.7 µM) 439%.

For `COc1ccc(Cc2nc(-c3ccccn3)no2)cc1`, the double positive events amounted to 34.9% (at 7.7 µM) and 19.8% under setting [1]. In addition, the percent response (vesicle binding) runs as follows: under setting [1], 702% (inactive); (response, at 7.7 µM) 360%.

`Cc1cccc(C(=O)OCC(=O)Nc2ccc3c(c2)OCCO3)c1O`: the double positive events by setting is: (at 7.7 µM) 10.2%; under setting [1], 29.9%. The percent response (vesicle binding) runs as follows: under setting [1], 717% (inactive); (response, at 7.7 µM) 113%.
